High-throughput results as filed in PubChem BioAssay.
G9a block: G9a (human) methyltransferase inhibition | Q96KQ7 | G9a H3K9 monomethylation, AlphaScreen, 2 h | Potency, µM (titrated, usually from 102 µM), for the others: at the top dose activity, negative = inhibition, most hits filed as inhibitors | 350,000 compounds, 8.8% hits | AID 504332; further: on the % scale 0 is the no-effect control and ±100 the full control effect; nearly all actives have a fitted effect of over 75% in size
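Quantitative HTS format: methyltransferase activity on a biotin-tagged H3K9 peptide is measured by AlphaScreen, using a rabbit anti-monomethyl-H3K9 antibody with streptavidin donor and anti-IgG acceptor beads. Final levels are 20 nM enzyme, 500 nM peptide, 20 uM SAM; 2 h RT.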
HP1b binding inh: HP1-beta chromodomain-methylated histone interaction inhibition; P83916; AlphaScreen HP1-beta / biotin-H3K9me3 peptide binding; Potency, µM (titrated, usually from 114 µM), without a hit: top-dose activity change, negative = inhibition, usual class: inhibitors; 390,000 compounds, 0.56% hits; further: nearly all actives have a fitted effect of over 70% in size
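Compound inhibition of the preformed complex between 50 nM HP1-beta and 50 nM biotinylated H3K9me3 peptide was read by AlphaScreen. Buffer was PBS pH 7.4 with 0.01% Tween-20. Incubations ran 30 min at room temperature, with 10 ug/mL donor/acceptor beads.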
GLS inh: inhibitors of human glutaminase (GLS). O94925. GLS enzymatic activity, qHTS titration. Potency, µM (titrated, usually from 45.5 µM), for inactives: top-dose activity change, negative = inhibition, hits mostly inhibitors. 410,000 compounds, 0.21% hits. AID 624170; further: on the % scale 0 is the no-effect control and ±100 the full control effect
Target sequence (O94925 whole entry, looked up): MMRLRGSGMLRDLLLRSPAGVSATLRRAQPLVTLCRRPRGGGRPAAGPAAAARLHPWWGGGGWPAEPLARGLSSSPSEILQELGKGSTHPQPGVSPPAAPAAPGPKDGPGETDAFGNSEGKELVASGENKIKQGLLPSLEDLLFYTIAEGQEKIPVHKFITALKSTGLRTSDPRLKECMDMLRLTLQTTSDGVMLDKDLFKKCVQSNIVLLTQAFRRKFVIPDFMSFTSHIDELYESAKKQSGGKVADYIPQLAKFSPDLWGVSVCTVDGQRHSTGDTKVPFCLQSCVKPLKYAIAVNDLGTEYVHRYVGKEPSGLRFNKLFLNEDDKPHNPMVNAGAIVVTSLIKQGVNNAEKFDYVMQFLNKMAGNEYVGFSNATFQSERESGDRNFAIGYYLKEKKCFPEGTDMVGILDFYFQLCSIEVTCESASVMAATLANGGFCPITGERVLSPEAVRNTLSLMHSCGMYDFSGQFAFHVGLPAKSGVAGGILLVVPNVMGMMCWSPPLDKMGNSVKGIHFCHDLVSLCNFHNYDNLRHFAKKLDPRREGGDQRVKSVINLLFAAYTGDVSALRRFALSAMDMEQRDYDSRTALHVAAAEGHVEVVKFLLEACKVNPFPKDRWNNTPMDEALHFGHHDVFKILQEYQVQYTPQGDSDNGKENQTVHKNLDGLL
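Human kidney-isoform GLS in 45 mM KH2PO4 pH 8.2, 0.02% Tween-20, with compound, started with 1mM L-Glutamine (added stock). Glutamate oxidase/HRP/Amplex red coupled fluorescence read at start and after 30 min at RT.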
JMJD2A Tudor inh: JMJD2A Tudor domain (human) inhibition. O75164. AlphaScreen JMJD2A-Tudor / H3K4me3 peptide binding. Potency, µM (highest dose often 114 µM), for inactives: at the top dose activity change, negative = inhibition, usual class: inhibitors. 390,000 compounds, 4.4% hits. AID 504339; further: on the % scale 0 is the no-effect control and ±100 the full control effect; nearly all actives have a fitted effect of over 50% in size
BAZ2B block: BAZ2B (human) inhibition; 360,000 compounds, 4.4% hits; Potency, µM (highest dose often 114 µM), for the others: top-dose activity change, negative = inhibition, most hits filed as inhibitors; AlphaScreen BAZ2B-H3K14Ac peptide displacement; AID 504333; Q9UIF8; further: on the % scale 0 is the no-effect control and ±100 the full control effect; nearly all actives have a fitted effect of over 60% in size
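Complex of BAZ2B and biotin-H3K14Ac (50 nM apiece) forms over 30 min at RT, then faces library compounds up to 110 uM for another 30 min; AlphaScreen beads added, 20 min dark incubation, luminescence read.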
* marks the source's active call; other numbers are inactive results; ? = inconclusive; . = no result shown; [ ] = remark or other dose. Only some compounds are listed: those with a hit (about 10% of all), similar ones and a draw of the others. The call rests on the fitted dose curve; in most records, active means well fitted curve in the direction sought with a large enough effect; inconclusive means small, poorly fitted or top-dose-only effect, or another doubt; inactive means no such curve, though single readings can be large; an effect the other way counts as inactive or inconclusive. Potency means the concentration at half of the fitted maximal effect.

SMILES | G9a block | HP1b binding inh | GLS inh | JMJD2A Tudor inh | BAZ2B block
CCN(CC)c1cc(Cl)c2nonc2c1N | 32µM* | ? | ? | ? | ?
c1cn(CCCNC2CCCCCCC2)cn1 | . | ? | 2% | 40µM* | .
COC(=O)c1[nH]c2cc(OC)c(OC)cc2c1NC(=O)Oc1ccccc1 | 2.8µM* | 1% | 31% | ? | -39%
COc1cc(/C=N/NC(=O)c2ccncc2)ccc1OC(=O)c1cccc(Br)c1 | -1% | -15% | 13% | ? | ?
O=C(Cc1ccccc1)NNC1CC(=O)N(c2ccc(Oc3ccccc3)cc2)C1=O (stereo unspecified) | -1% | 17% | 20% | -16% | -15%
CCCCn1c(N)c(N(CCOC)C(=O)c2cc(-c3ccc(OC)c(OC)c3)nc3ccccc23)c(=O)[nH]c1=O | 11µM* | 20% | 6% | -14% | -36%
O=C(CCCN1C(=O)/C(=C/c2cccs2)SC1=S)Nc1cccc(O)c1 | 28µM* | ? | 12% | 40µM* | ?
O=C(O)/C=C\C(=O)Nc1cc(O)ccc1[N+](=O)[O-] | ? | 47% | -9% | -14% | -31%
Cc1ccc(S(=O)(=O)NC(C(=O)Oc2ccc3c(C)c(Cl)c(=O)oc3c2)c2ccccc2)cc1 (stereo unspecified) | 7.9µM* | 28% | 5% | -1% | -4%
CCc1ccc(S(=O)(=O)N2CCN(Cc3ccco3)CC2)cc1 | 86% | 5% | -1% | -14% | 3%
O=C(Cn1cc2c(n1)CCCCC2)NC1CCN(Cc2ccccc2)CC1 | -20% | 41% | 3% | -14% | 10%
CCc1cccc(OCCCCNCCOC)c1 | 7.9µM* | ? | 5% | 7.1µM* | .
COc1ccc(NC(=O)c2sc3nc4c(cc3c2N)CN(C(C)C)CC4)c(OC)c1 | 11µM* | -8% | -1% | ? | ?
Cc1ccc(-c2nc3c(c(=O)[nH]c(=O)n3Cc3ccccc3)n2C)s1 | 32%[59 µM] | . | . | . | -1%
O=C(Cc1ccc(-n2c(=S)[nH]c3ccccc3c2=O)cc1)N1CCC(N2CCCCC2)CC1 | 50µM* | 15% | -4% | -19% | ?
CCc1cc2cc(C)cc(C)c2[nH]c1=S | 1.4µM* | -25% | -1% | 8.9µM* | ?
Nc1c(C(=O)NCCC2=CCCCC2)sc2ccc(S(=O)(=O)N3CCCCC3)cc12 | ? | 19% | 1% | -19% | -1%
COc1ccccc1N1CC(C(=O)OCc2nc(N)nc(Nc3ccccc3)n2)CC1=O (stereo unspecified) | ? | 27% | -2% | -22% | 1%
NS(=O)(=O)c1ccc(NC(=O)CN2C(=O)c3ccccc3C2=O)cc1 | 13% | 50% | -11% | -7% | -22%
COc1ccc(S(=O)(=O)Nc2ccc(-c3ccc4nncn4n3)cc2)c(OC)c1 | 10µM* | ? | 4% | -15% | 4%
COc1ccc(-c2noc(CN3CCCC(OCc4ccccn4)C3)n2)cc1 (stereo unspecified) | 50µM* | 21% | 0% | -24% | -20%
CCOC(=O)N1CCN(C2=C(NS(=O)(=O)c3ccc(NC(C)=O)cc3)C(=O)c3ccccc3C2=O)CC1 | 28µM* | -11%[57 µM] | 21% | ? | 45µM*
COc1ccccc1NC(=O)CCCN1C(=O)C(c2ccccc2)Oc2cccnc21 (stereo unspecified) | -10%[59 µM] | 29% | -4% | 14% | -16%
CN(CCCOc1ccccc1Br)Cc1ccccc1 | 23% | -11% | -12% | -13% | 0%
Nn1c(Cc2ccc(F)cc2)n[nH]c1=S | 3.5µM* | -16% | -9% | 4.5µM* | .
SMILES | G9a block | HP1b binding inh | GLS inh | JMJD2A Tudor inh | BAZ2B block
CN1COc2ccc3ccccc3c2C1 | 2.2µM* | 43% | 6% | -10% | ?
Cc1ccc(Cl)cc1N1CCN(C(=O)CSc2ccsc2[N+](=O)[O-])CC1 | 50µM* | -6% | -1% | ? | 50µM*
O=[N+]([O-])c1cccc(-c2ccc(C(=S)N3CCN(c4ccccc4)CC3)o2)c1 | 3.5µM* | ? | -7% | ? | ?
Cc1[nH]n(-c2ccccc2)c(=O)c1N=Nc1ccc(Cl)cc1 | 9%[0.501 µM] | -14% | -4% | ? | ?
CCC(C(=O)O)N1C(=O)/C(=C/c2cccn2C)SC1=S (stereo unspecified) | ? | -3% | 9% | -34% | ?
COc1ccc(-c2cnc3c(NC(C)=O)cc(-c4ccccc4CN(C)C)cn23)cc1OC | . | . | 36% | . | .
COc1ccc(NC(=O)CSc2n[nH]c(-c3ccco3)n2)cc1 | -2%[12.7 µM] | 56% | 4% | -6% | ?
O=C(O)CCCCCn1c(O)c(C=C2N=c3ccccc3=N2)sc1=S | 8.9µM* | -2% | 9% | -32% | 50µM*
COc1cc(Cl)c(S(=O)(=O)NCCc2c(C)[nH]c3c(C)cccc23)cc1Cl | -27%[59 µM] | -21% | 3% | 50µM* | 32µM*
O=C1C(N2CCOCC2)=C(n2nnc3ccccc32)C(=O)c2ccccc21 | 40µM* | ? | -6% | -2%[11.4 µM] | 10µM*
NS(=O)(=O)c1ccc(NC(=S)NCC2CCCO2)cc1 (stereo unspecified) | 11µM* | ? | -13% | -12% | -4%
COc1ccc(C(=O)/C=C/Sc2nc3ccccc3o2)cc1 | ? | 44% | -6% | -12% | -5%
CCCC(NC(=O)c1c(C)noc1C)C12CC3CC(CC(C3)C1)C2 (stereo unspecified) | 4% | -1% | 0% | -7% | -1%
O=C1NC(=S)N/C1=C/c1cc([N+](=O)[O-])ccc1O | 11µM* | 28% | 9% | -19% | -31%
CC(/C=C1\SC(=S)N(C(C(=O)O)C(C)C)C1=O)=C\c1ccccc1 (stereo unspecified) | . | 8% | 0% | ? | 25µM*
Cc1ccc(S(=O)(=O)N2CCN(C(=O)CSc3nncs3)CC2)cc1 | 16% | 5% | 0% | 3% | 24%
Cc1ccc2c(C)c(C(=O)NCCc3ccco3)oc2c1C | 25% | 15% | 2% | -8% | -9%
COc1ccc(C2c3c(ccc4ccccc34)Oc3ncn4nc(-c5ccco5)nc4c32)cc1OC (stereo unspecified) | ? | 9% | 6% | -13% | -31%
Cc1ccccc1N1C(=O)CC(Nc2ccc3c(c2)OCO3)C1=O (stereo unspecified) | 40µM* | 3% | 28% | -28% | ?
Cc1cc(C)cc(NS(=O)(=O)c2ccc(NC(=S)NC(=O)c3ccc(Br)o3)cc2)c1 | ? | ? | -10% | ? | -6%
COCCOC(=O)c1c(C)n(C)c2ccc(OC(=O)c3c(OC)cccc3OC)cc12 | 8.9µM* | -21% | -30% | -19% | -27%
CSc1ccccc1NC(=O)c1ccccc1N(C)S(C)(=O)=O | -37%[2.33 µM] | 23% | -2% | -10% | 47%
Cc1cccc(NC(=O)c2sc3nc4c(cc3c2N)CN(C(C)C)CC4)c1 | 14µM* | -19% | 3% | 50µM* | ?
CCc1cccc(C)c1NS(=O)(=O)c1ccc2c(c1)CC(C)N2C(=O)C1CC1 (stereo unspecified) | -6%[59 µM] | 22% | 8% | -17% | -15%
S=c1[nH]nc(-c2cccc(Cl)c2)n1CCN1CCCCC1 | ? | -7% | -4% | -35%[57.1 µM] | 7%
Cc1nccn1CCCNC(=O)CC1C(=O)NCCN1Cc1ccc(F)cc1Cl (stereo unspecified) | . | 25% | -1% | -15% | -7%
Cn1cc(SCC(N)=O)c2ccccc21 | -32%[59 µM] | 33% | 10% | -11% | 1%
CCOC(=O)N1CCN(C(=O)CCCn2c(=S)[nH]c3ccccc3c2=O)CC1 | ? | 39% | -19% | ? | ?
